Data as given in PubChem BioAssay (Tox21).
Records with an inconclusive call do not appear. Calls of active or inactive are those of the source. Calls come from the whole dose curve; as a rule, active = well fitted activation curve with a large enough effect in the repeat runs; inconclusive = weak or mixed curves; inactive = no such curve, though single readings can be large or run the other way.
% is set by controls: 0 for no effect and ±100 for the full control effect; potency is the fitted concentration of half-maximal effect.

Each molecule was assayed against Aryl hydrocarbon receptor (Homo sapiens) (UniProt P35869) (assay: qHTS assay to identify small molecule that activate the aryl hydrocarbon receptor (AhR) signaling pathway (AID 743085; note: nearly all actives have a fitted effect of over 15% in size;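 for activation: HG2L7.5c1 human HepG2 liver cells with stably integrated DRE-driven firefly reporter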)). Details: HepG2 AhR-luc (HG2L7.5c1), luciferase, 24 h; series mostly up to 70.3 µM; activation: at the top concentration.
Chain of Aryl hydrocarbon receptor (Homo sapiens) (P35869 whole entry, looked up): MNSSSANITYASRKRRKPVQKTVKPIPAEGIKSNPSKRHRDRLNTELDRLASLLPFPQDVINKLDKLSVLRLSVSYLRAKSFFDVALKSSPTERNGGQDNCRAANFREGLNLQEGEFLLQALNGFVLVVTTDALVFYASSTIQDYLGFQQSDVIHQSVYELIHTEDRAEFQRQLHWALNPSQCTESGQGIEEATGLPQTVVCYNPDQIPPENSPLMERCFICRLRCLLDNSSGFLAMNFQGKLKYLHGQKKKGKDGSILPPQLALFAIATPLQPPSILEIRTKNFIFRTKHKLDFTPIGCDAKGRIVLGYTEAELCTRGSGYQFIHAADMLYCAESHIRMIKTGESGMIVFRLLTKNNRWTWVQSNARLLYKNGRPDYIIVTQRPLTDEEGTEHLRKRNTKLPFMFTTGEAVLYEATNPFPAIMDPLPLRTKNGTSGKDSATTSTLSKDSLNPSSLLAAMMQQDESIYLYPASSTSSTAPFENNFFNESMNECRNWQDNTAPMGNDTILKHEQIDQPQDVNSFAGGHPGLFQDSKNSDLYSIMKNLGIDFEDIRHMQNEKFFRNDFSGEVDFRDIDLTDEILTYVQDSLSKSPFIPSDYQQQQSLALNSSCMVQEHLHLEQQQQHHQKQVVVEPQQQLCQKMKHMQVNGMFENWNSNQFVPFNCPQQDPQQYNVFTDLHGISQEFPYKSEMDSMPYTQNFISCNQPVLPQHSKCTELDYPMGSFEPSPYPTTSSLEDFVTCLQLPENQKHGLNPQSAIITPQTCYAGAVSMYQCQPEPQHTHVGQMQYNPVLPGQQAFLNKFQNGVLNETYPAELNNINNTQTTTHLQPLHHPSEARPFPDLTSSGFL
Description: U.S. Tox21 Program National Center for Advancing Translational Sciences [NCATS] NIH Chemical Genomics Center [NCGC] U.S. Environmental Protection Agency [EPA] National Institutes of Environmental Health Sciences [NIEHS] National Toxicology Program [NTP] U.S. Food and Drug Administration [FDA] Tox21 Assay overview: The Aryl hydrocarbon Receptor (AhR), a member of the family of basic helix-loop-helix transcription factors, is crucial to adaptive responses to environmental changes. AhR mediates cellular responses to environmental pollutants such as aromatic hydrocarbons through induction of phase I and II enzymes but also interacts with other nuclear receptor signaling pathways. A cell based HepG2-AhR-luc assay (HG2L7.5c1 cell line, developed by Dr. Michael S. Denison, University of California at Davis, was used to assess the activation of AhR. HepG2 (human hepatocellular carcinoma) cells were stably transfected with an Ah receptor-responsive firefly luciferase reporter gene plasmid containing 20 dioxin responsive elements and luciferase reporter gene. Increased luciferase activity can be used to identify the compounds that induce AhR activation.
Tox21 Assay Protocol Summary: 4000 cells in 5 uL/well were dispensed into white wall/solid bottom 1536-well plates using a Multidrop Combi (Thermo Fisher Scientific Inc., Waltham, MA) dispenser. After the assay plates were incubated at 37C for 5 h, 23 nL of compound or DMSO vehicle was transferred to the assay plates by a pintool station (Kalypsys, San Diego, CA). The plates were incubated at 37C for 24 hr. After 1 ul/well of CellTiter-Fluor reagent (Promega, Madison, WI) was added into the assay plates using a Flying Reagent Dispenser (FRD) (Aurora Discovery, CA), the assay plates were incubated at 37C for 30 min. The fluorescence intensity in the plates was measured using a ViewLux plate reader (PerkinElmer, Shelton, CT), followed by the addition of 4 uL of ONE-Glo Luciferase Assay reagent (Promega) using an FRD (Aurora Discovery). After the assay plates were incubated at room temperature for 30 min, luminescence intensity was measured using a ViewLux plate reader (Perkin Elmer).
In the case of Cc1cccc(C)c1NC(=O)c1cc(S(N)(=O)=O)c(Cl)cc1O, the “activation” value was -3.38% (inactive).
With O=C(C(=O)c1ccco1)c1ccco1 the “activation” value was -2.72% [at 95 µM] (inactive).
CCCCOC(=O)CCCCC(=O)OCCCC was tested, and the “activation” value was 5.03% (inactive).
CC(C)(C)C1(CCc2ccc(Cl)cc2)CO1 (stereo not given) was tested, and the “activation” value was 2.24% (inactive).
In the case of Cc1ccc(Cl)cc1N, the “activation” value was 0.18% [at 95 µM] (inactive).
For Cc1c[nH]c2ccccc12, the “activation” value was 1.51% (inactive).
For CC1CCCO1 (stereo not given), the “activation” value was 1.67% (inactive).
In the case of CNC1CCCN(c2c(F)cc3c(=O)c(C(=O)O)cn(C4CC4)c3c2OC)C1 (stereo not given), the “activation” value was -4.11% (inactive).
For O=C1[C@@H]2[C@H]3CC[C@H](C3)[C@@H]2C(=O)N1CCCCN1CCN(c2ncccn2)CC1, the “activation” value was -0.467% (inactive).
Cc1ccc(N(CCO)CCO)cc1 was tested, and the “activation” value was 14% (inactive).
In the case of CC1=C2[C@@H]([C@H](C)CC[C@H]2/C=C(\C)C(=O)O)[C@H](O)C1, the “activation” value was 0.422% (inactive).
For CCCC(=O)OC(=O)CCC, the “activation” value was -1.1% [at 95 µM] (inactive).
In the case of Cc1cccc2sc(N)nc12, the Potency was 27.6 µM (active).
With CC(=O)OCCC1CCCCC1 the “activation” value was -0.124% (inactive).
With O=C(O)c1ccc(O)cc1O the “activation” value was -0.151% [at 95 µM] (inactive).
With CCCCCCCCCCCC(=O)OCC(O)CO (stereo not given) the Potency was “inactive”.
For CN1C(CSCC(F)(F)F)Nc2cc(Cl)c(S(N)(=O)=O)cc2S1(=O)=O (stereo not given), the “activation” value was -2.38% (inactive).
For Nc1cccc2c(N)cccc12, the Potency was 19.3 µM (active).
In the case of CC(C)OC(=O)c1ccccc1C(=O)OC(C)C, the “activation” value was -0.286% (inactive).
In the case of CCCc1nc2c(C)cc(-c3nc4ccccc4n3C)cc2n1Cc1ccc(-c2ccccc2C(=O)O)cc1, the “activation” value was -0.0341% (inactive).
For CC(C)(C)NCC(O)COc1cccc2c1C[C@H](O)[C@H](O)C2 (stereo not given in full), the “activation” value was 0.0417% [at 32.5 µM] (inactive).
CN1CCCN(C(c2ccccc2)c2ccc(Cl)cc2)CC1 (stereo not given) was tested, and the “activation” value was 3.14% (inactive).
For CNCc1ccc(NC(=O)c2c[nH]c3c2C(=O)CCC3)cc1, the Potency was 1.54 µM (active).
With CCN(CC)c1ccc(C(=C2C=CC(=[N+](CC)CC)C=C2)c2ccc(S(=O)(=O)O)cc2S(=O)(=O)[O-])cc1 the “activation” value was -6.97% (inactive).
CC/C=C\C/C=C\C/C=C\CCCCCCCC(=O)OCC was tested, and the “activation” value was -0.616% [at 95 µM] (inactive).
In the case of O=P(O)(O)Oc1ccccc1, the “activation” value was 2.59% (inactive).
In the case of COc1cc(OC)c2ccc(=O)oc2c1, the “activation” value was -0.277% (inactive).
For COc1ccc(N)c([N+](=O)[O-])c1, the “activation” value was 4.27% (inactive).
CCCCCC was tested, and the “activation” value was -0.626% (inactive).
For [Cl][Nd]([Cl])[Cl], the “activation” value was -0.005% (inactive).
For O=C(O)CN1C(=O)c2cccc3cccc(c23)C1=O, the “activation” value was -0.213% (inactive).
In the case of C=C(C)C(=O)OCCC(F)(F)C(F)(F)C(F)(F)C(F)(F)C(F)(F)C(F)(F)F, the “activation” value was 0.353% (inactive).
With CCCCC(CC)COS(=O)(=O)O (stereo not given) the Potency was “inactive”.
With Cc1ccc2nc(N)[nH]c(=O)c2c1Sc1ccncc1 the Potency was 13.3 µM (active).
CCN(Cc1cccc(S(=O)(=O)O)c1)c1ccc(C(=C2C=CC(=[N+](CC)Cc3cccc(S(=O)(=O)O)c3)C=C2)c2ccc(O)cc2S(=O)(=O)[O-])cc1 was tested, and the “activation” value was -3.68% (inactive).
In the case of c1ccc(CCCc2ccncc2)cc1, the “activation” value was -0.295% (inactive).
For O=C(O)CCC(=O)c1ccc(-c2ccccc2)cc1, the “activation” value was 5.22% [at 32.5 µM] (inactive).
With CC(C)c1ccc(C#N)cc1 the “activation” value was -0.474% (inactive).
In the case of CC1=CC[C@@]23C[C@@H]1C(C)(C)[C@@H]2CC[C@H]3C, the “activation” value was -0.516% (inactive).
Nc1ccc(N=Nc2ccc(N)cc2)cc1 was tested, and the “activation” value was 5.51% (inactive).
